Laboratory results: PubChem BioAssay (NCI)
This is part of a sample that, as a whole, favours compounds with a hit. Of some 79,000 tested, about 15% had one in any assay. Rule as the data show it: active = growth inhibition above about 70%; inactive = the rest.

Legend:
[1] = NCI Yeast Anticancer Drug Screen. Data for the rad50 strain (AID 155);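 also: 0% = growth of vehicle-only cultures of the same strain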; details: S. cerevisiae rad50 strain growth inhibition; at 50.0 µM; stronger effect = higher value
Summary of the method: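 Compounds were tested on a yeast strain with an engineered DNA damage repair alteration; the reported value is growth inhibition normalised to vehicle treatment.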

[2] = NCI Yeast Anticancer Drug Screen. Data for the mec2-1 strain (AID 157); details: S. cerevisiae mec2-1 strain, at 50.0 µM, stronger effect = higher value
Summary of the method: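 Test agents were screened against the mec2-1 yeast strain, with defined DNA repair or cell cycle alteration. Growth was scored as inhibition against vehicle-only controls.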

[3] = NCI Yeast Anticancer Drug Screen. Data for the sgs1 mgt1 strain (AID 161);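 also: 0% = growth of cultures given vehicle only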; details: S. cerevisiae sgs1 mgt1 strain, at 50.0 µM, stronger effect = higher value
Summary of the method: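 Test agents were incubated with a DNA-repair-mutant yeast strain. Growth was then read and compared against vehicle-treated controls.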

[4] = NCI Yeast Anticancer Drug Screen. Data for the cln2 rad14 strain (AID 165);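 also: 0% = growth equal to vehicle treated cultures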; details: S. cerevisiae cln2 rad14 strain, at 50.0 µM, stronger effect = higher value
Summary of the method: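 Growth of compound-exposed yeast (cln2 rad14 genotype) measured and expressed as inhibition relative to vehicle.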

[5] = NCI Yeast Anticancer Drug Screen. Data for the bub3 strain (AID 167); details: S. cerevisiae bub3 mutant strain, at 50.0 µM, stronger effect = higher value
Summary of the method: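 Growth of a checkpoint-deficient yeast mutant is measured after compound exposure. Values represent inhibition relative to vehicle.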

[6] = NCI Yeast Anticancer Drug Screen. Data for the mlh1 rad18 strain (AID 175); details: S. cerevisiae mlh1 rad18 strain growth inhibition; at 50.0 µM; stronger effect = higher value
Summary of the method: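 In this whole-cell yeast screen, a strain with altered DNA damage repair is challenged with compound, and its growth is measured against matched vehicle-treated controls.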

Measured: growth inhibition

Cc1ccc(NC(=O)C2C(=O)N(c3ccc(C)cc3)C(=O)/C2=N\NC(N)=S)cc1 (stereo not drawn)
inactive: [1] -29.7% | [2] -25.1% | [3] -38% | [4] -10.4% | [5] -10% | [6] -26.8%

COC(=O)C(NC(=O)C(C)N1C(=O)CCC(NS(=O)(=O)c2ccc(C)cc2)C1=O)C(C)C (stereo not drawn)
inactive: [1] 30.1% | [2] 8% | [3] 9.4% | [4] 1.05% | [5] 3.55% | [6] 15.8%

c1ccc(N=C(Nc2ccccc2)N2CCCCC2)cc1
inactive: [1] -20% | [2] -50.4% | [3] -7.9% | [4] 9.85% | [5] 9.35% | [6] -21.6%

NNc1ccc([N+](=O)[O-])c2[nH][nH]c(=O)c12
inactive: [1] 8% | [2] 6.5% | [3] 27.1% | [4] 11.2% | [5] 31.9% | [6] 11.4%

COc1ccc(CCNC(=O)CC(C)=O)cc1
inactive: [1] -49.2% | [2] -40.5% | [3] -42.3% | [4] 11.4% | [5] -38% | [6] -41.8%

CC(=O)NC1(C#N)c2ccccc2-c2ccccc21
inactive: [1] 18.6% | [2] 4.2% | [3] 18.9% | [4] 9.3% | [5] 5.25% | [6] 4.55%

c1cnc2[nH]cnc2n1
inactive: [1] 2.3% | [2] 0.6% | [3] -3.3% | [4] 5.75% | [5] 4.85% | [6] -10.1%

O=S1c2ccc(Cl)cc2CC(SSC2Cc3cc(Cl)ccc3S(=O)c3ccccc32)c2ccccc21 (stereo not drawn)
inactive: [1] 18.5% | [2] -35.6% | [3] -7.65% | [4] 6.15% | [5] 10.5% | [6] -9%

Cc1cc(O)c(C(C)C)cc1S(=O)(=O)O
inactive: [1] 0.7% | [2] 0.2% | [3] 3.75% | [4] -1.5% | [5] 3.25% | [6] 5.15%

O=C1NCCCC1O (stereo not drawn)
inactive: [1] 0.5% | [2] -16.5% | [3] 8% | [4] 5.35% | [5] -6.1% | [6] -2.9%

C/C(=N\NC(N)=S)c1sc(-n2nc(-c3ccccc3)cc2-c2ccccc2)nc1C
inactive: [1] 4.65% | [2] -18.2% | [3] 12.2% | [4] 0.25% | [5] 26.6% | [6] 15.7%

CSC1=NC(C)(C)N=C(Oc2cc(Cl)cc(Cl)c2)N1
inactive: [1] -14.9% | [2] -22.3% | [3] -24.9% | [4] -8.7% | [5] -27.5% | [6] -9.8%

COC1CCC(/C=C(\C#N)C2CCC(OC)CC2)CC1 (stereo not drawn)
inactive: [1] 37.6% | [2] 49.8% | [3] 42.8% | [4] 11.9% | [5] 51.2% | [6] 30%

Cc1ccc(C(=O)CCN2CCOCC2)c(C)c1
inactive: [1] 40.1% | [2] 5.55% | [3] 26.6% | [4] -4.65% | [5] 29.1% | [6] 31%

O=C1Nc2ccc(Br)cc2C1(O)Cc1cccc([N+](=O)[O-])c1 (stereo not drawn)
inactive: [1] 7.35% | [2] 12.2% | [3] 13.5% | [4] 3.55% | [5] -12.9% | [6] 11.8%

CN(C)C(=O)C1C2CCCC(CC2)C1C(=O)N(C)C (stereo not drawn)
inactive: [1] 13.7% | [2] 19.6% | [3] 21.2% | [4] 20.5% | [5] 18% | [6] 20.2%

CC/C=C(\CCC)C(C#N)(CC)C(=O)OCC (stereo not drawn)
inactive: [1] 9.1% | [2] -33.6% | [3] -21.2% | [4] -7.6% | [5] -24.6% | [6] -9.55%

COc1cccc2c1oc(=O)c1ccccc12
inactive: [1] 9.55% | [2] -6.75% | [3] -19.6% | [4] -66.8% | [5] -2.35% | [6] -5.85%

c1ccc(N=c2snc3scc(-c4ccccc4)n23)cc1
inactive: [1] 28.4% | [2] 6.95% | [3] 13.8% | [4] 17.6% | [5] 33.5% | [6] 16.6%

CNC(=O)c1n[nH]c(=S)[nH]c1=O
inactive: [1] -7.4% | [2] -4.9% | [3] 0.8% | [4] -52.8% | [5] -6.7% | [6] -7.5%

CC/C=C/C(C)c1cc(C(=O)O)ccc1OC (stereo not drawn)
inactive: [1] 10.9% | [2] 4.3% | [3] 13.4% | [4] 6.55% | [5] -13.2% | [6] 18%

Cc1ccc(S(=O)(=O)Nn2nnnc2N)cc1
inactive: [1] -7.85% | [2] 11.7% | [3] -7.6% | [4] -4.4% | [5] -4.65% | [6] 7.25%

N[C@@H]1c2c(Br)sc(N3CCOCC3)c2C(=O)[C@@H]1O
inactive: [1] 10.8% | [2] -10.4% | [3] 4.1% | [4] -18.6% | [5] 5.4% | [6] -31.6%

C=C1CC2C(=O)N(c3ccccc3)C(=O)C2CC1n1[nH]c(=O)n(Cc2ccccc2)c1=O (stereo not drawn)
inactive: [1] 3.8% | [2] 3.1% | [3] 9.65% | [4] -29.8% | [5] 15.7% | [6] -5.7%

ClC(Cl)(Cl)C(Cl)(Cl)C(Cl)(Cl)Cl
inactive: [1] 42.1% | [2] 14.8% | [3] 16% | [4] -19.4% | [5] 6.75% | [6] 24.3%

COC(=O)NS(=O)(=O)C1=Cc2cccc3cccc1c23
inactive: [1] 8.55% | [2] 4.95% | [3] 9.25% | [4] 9.75% | [5] 6.35% | [6] 8.4%

O=C(c1ccccc1)C1N=NN(Cc2ccccc2[N+](=O)[O-])C1C(=O)c1ccccc1 (stereo not drawn)
inactive: [1] -6.75% | [2] -30.9% | [3] -25.1% | [4] -57.5% | [5] -1.45% | [6] -0.65%

O=C1CS(=O)(=O)C2(CCCCC2)C(=O)N1
inactive: [1] -15.1% | [2] -5.65% | [3] -12.2% | [4] -42.1% | [5] -3.2% | [6] -27.6%

CCCCOCN1COCN(COCCCC)C1=O
inactive: [1] -2.3% | [2] -17.4% | [3] -0.45% | [4] 6.95% | [5] 18.1% | [6] 6.2%

Cc1cc(CC(O)(c2ccccc2)c2ccccc2)nc2[nH]c(=O)ccc12
inactive: [1] 0.7% | [2] -6.7% | [3] -1.05% | [4] 44.9% | [5] 6.95% | [6] -1.35%

NNC(=O)CCC(=O)NC1C2CC3CC(C2)CC1C3 (stereo not drawn)
inactive: [1] -23.6% | [2] -15.4% | [3] -18.6% | [4] -0.85% | [5] -10.7% | [6] 25.2%

C=CCN1C2Cc3cc(OC)c(OC)cc3C1Cc1cc(OC)c(OC)cc12
inactive: [1] 0.15% | [2] -19.2% | [3] -23.6% | [4] -6.45% | [5] -16.2% | [6] -10.3%

COc1cc(C2C3=C(CCC3=O)Oc3cc4c(cc32)OCO4)cc(OC)c1OC (stereo not drawn)
inactive: [1] 2.55% | [2] 17.1% | [3] -12.2% | [4] 2.05% | [5] -4.55% | [6] 1.8%

Cc1cc(CC#N)c(CC#N)cc1C
inactive: [1] 4.05% | [2] -10.1% | [3] -7% | [4] 9.2% | [5] -3.95% | [6] 3.95%

Cc1cccc(OCC(O)CN(Cc2ccsc2)c2ccccn2)c1 (stereo not drawn)
inactive: [1] 18.4% | [2] 16.4% | [3] 18.2% | [4] 37.3% | [5] 14.9% | [6] 8.2%

CCCOC(=O)CCBr
inactive: [1] -2.55% | [2] 10.1% | [3] -13.9% | [4] -57% | [5] -22.9% | [6] -8.1%

CC(=O)N/N=C/c1ccc(C)cc1
inactive: [1] 6.6% | [2] -1.3% | [3] -11.1% | [4] -0.9% | [5] -11.8% | [6] 1.75%

CCOc1ccc(-n2c(=O)c(N=Nc3ccccc3Cl)c(O)n(-c3ccc(Br)cc3)c2=S)cc1
inactive: [1] 38.5% | [2] 17.9% | [3] 52.1% | [4] 12.7% | [5] -11.7% | [6] 5.8%
